Data as given in PubChem BioAssay.
The list shows a part of the results. Calls of active or inactive are those of the source. Rule as the data show it, unless noted: active = inhibition above about 25%; inactive = the rest.

Assays:
[1] = reduced OD of T4-infected AddAB+ E. coli – absorbance, E. coli V3065, T4 phage, triplicate, AddAB inhibitor project, confirmation (AID 488942;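 active = mean inhibition above a set limit taken from the earlier primary screen, cut at about 13% in these data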;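 also: higher means less bacterial growth since AddAB block lets phage replicate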); details: E. coli V3065 expressing H. pylori AddAB, at 11.9 µM, hits give high values, T4 phage with gene 2 nonsense mutations
[2] = reduced OD of phage-infected RecBCD+ V66 E. coli – absorbance, mutant T4 phage, counter-screen for AddAB inhibitor project (AID 488955;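 active = mean inhibition above the mean of solvent-only control wells plus 3 SD, cut at about 4% in these data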;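 also: optical density read after an 18 h incubation at 37 °C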); details: OD growth, at 11.9 µM, hits give high values
[3] = bacterial growth inhibitors – absorbance, counter-screen for AddAB inhibitor project, confirmation (AID 488956); details: bacterial viability, absorbance (AddAB counterscreen); at 11.9 µM; hits give high values
[4] = reduced OD of V66 E. coli with T4 gene 2 phage – absorbance, RecBCD inhibitor project, confirmation (AID 651982;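 active = mean inhibition over triplicates exceeding the hit threshold derived in the original primary screen, cut at about 11% in these data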); details: E. coli V66 + T4 2- phage, growth OD; at 11.9 µM; hits give high values
[5] = bacterial growth inhibition – absorbance, high throughput, counter-screen for RecBCD inhibitor project (AID 651983; in the data active = inhibition above about 20%;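 also: E. coli strain V66 grown with compound alone and no phage infection; 0% = bacteria with DMSO vehicle only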); details: E. coli viability, absorbance (OD) growth; at 11.9 µM; hits give high values
[6] = reduced optical density, T4-challenged addAB+ bacteria – absorbance, E. coli V3065, T4 phage, counter-screen for RecBCD inhibitor project, confirmation (AID 651984;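 active = mean inhibition above the solvent-only control wells' mean plus 3 SD, cut at about 22% in these data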;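 also: higher means less bacterial growth from phage killing when AddAB is blocked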); details: E. coli expressing H. pylori AddAB + T4 phage, OD growth; at 11.9 µM; hits give high values; gene 2 mutant T4, recBCD-deleted host
[7] = biological target: Platelet-activating factor acetylhydrolase IB subunit alpha1 (Homo sapiens) (UniProt Q15102); assay: inhibition of PAF acetylhydrolase 1B subunit 3 – biochemical, fluorescence polarization, human, confirmation (AID 493032;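 active = average inhibition over triplicate runs above the hit cutoff set in the earlier primary screen, cut at about 25% in these data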;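 also: 0% = enzyme with DMSO and 100% = wells lacking PAFAH1B3 protein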); details: recombinant PAFAH1B3, FP-Rh activity-based probe, at 3.39 µM, hits give high values
[8] = biological target: Photoreceptor-specific nuclear receptor (Homo sapiens) (UniProt Q9Y5X4); assay: retest of NR2E3-NCOR disrupting agonists – cell-based, luminescence, CHO-S two-hybrid, confirmation (AID 624378;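 active = average inhibition above a cutoff equal to the mean inhibition of all tested compounds plus one SD, cut at about 70% in these data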;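 also: 0% = DMSO in NR2E3 cells and 100% = DMSO in cells lacking NR2E3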); details: CHO-S mammalian two-hybrid NR2E3-NCOR, luciferase luminescence; at 3.98 µM; hits give high values
[9] = nonselective effects on VP16 transactivation – cell-based, luminescence, CHO-S, high throughput, counter-screen for NR2E3 agonist project, confirmation (AID 624379;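 active = mean inhibition above a cutoff equal to the average over all tested compounds plus one standard deviation, cut at about 70% in these data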;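 also: 0% = DMSO with VP16-transfected cells and 100% = DMSO with cells lacking VP16; higher means less reporter light so more repression of VP16 activity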); details: CHO-S GAL4-VP16 luciferase reporter, at 3.98 µM, hits give high values
[10] = test system: transactivating tegument protein VP16 (Human herpesvirus 1); assay: compounds suppressing VP16-driven luciferase signal – cell-based, luminescence, single concentration, counter-screen for SRC2 inhibitor project (AID 652007; in the data active = inhibition above about 36%); details: cell-based VP16 transactivation luciferase reporter, at 8.9 µM, hits give high values
[11] = biological target: Nuclear receptor coactivator 2 (Homo sapiens) (UniProt Q15596); assay: inhibition of GAL4-SRC2 driven luciferase expression – cell-based, luminescence, HEK293, triplicate, confirmation (AID 652008;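 active = mean inhibition above 46.5%, the solvent-only control mean plus 3 SD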;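 also: 0% = DMSO-treated cells and 100% = Gossypol at 36 µM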); details: HEK293 GAL4-SRC2 luciferase reporter, at 8.9 µM, hits give high values
[12] = VP16-driven transactivation reporter suppression – cell-based, luminescence, HEK293, counter-screen for COUP-TFII antagonist project (AID 687007; in the data active = inhibition above about 13%); details: HEK293 Gal4-VP16 luciferase reporter, at 8.5 µM, hits give high values
[13] = biological target: COUP transcription factor 2 (Homo sapiens) (UniProt P24468); assay: retest of COUP-TFII reporter suppressors – cell-based, luciferase reporter, HEK293, triplicate, confirmation (AID 687008;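 active = mean inhibition over three repeats above a set limit taken from the earlier primary screen, cut at about 38% in these data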;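 also: 100% = cells given the luciferase reporter alone without the COUP-TF2 vector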); details: HEK293 NGFI-A luciferase reporter, luminescence; at 8.5 µM; hits give high values

Measured: inhibition

Chain of Platelet-activating factor acetylhydrolase IB subunit alpha1 (Homo sapiens) (Q15102 whole entry, looked up): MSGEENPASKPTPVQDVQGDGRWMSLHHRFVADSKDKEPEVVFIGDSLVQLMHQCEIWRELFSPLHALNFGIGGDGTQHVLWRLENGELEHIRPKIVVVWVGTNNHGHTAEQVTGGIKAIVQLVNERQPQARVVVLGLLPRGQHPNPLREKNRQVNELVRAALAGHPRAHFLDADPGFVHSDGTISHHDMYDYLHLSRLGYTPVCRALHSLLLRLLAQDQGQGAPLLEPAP
Chain of Nuclear receptor coactivator 2 (Homo sapiens) (Q15596 whole entry, looked up, the tested form may be a part): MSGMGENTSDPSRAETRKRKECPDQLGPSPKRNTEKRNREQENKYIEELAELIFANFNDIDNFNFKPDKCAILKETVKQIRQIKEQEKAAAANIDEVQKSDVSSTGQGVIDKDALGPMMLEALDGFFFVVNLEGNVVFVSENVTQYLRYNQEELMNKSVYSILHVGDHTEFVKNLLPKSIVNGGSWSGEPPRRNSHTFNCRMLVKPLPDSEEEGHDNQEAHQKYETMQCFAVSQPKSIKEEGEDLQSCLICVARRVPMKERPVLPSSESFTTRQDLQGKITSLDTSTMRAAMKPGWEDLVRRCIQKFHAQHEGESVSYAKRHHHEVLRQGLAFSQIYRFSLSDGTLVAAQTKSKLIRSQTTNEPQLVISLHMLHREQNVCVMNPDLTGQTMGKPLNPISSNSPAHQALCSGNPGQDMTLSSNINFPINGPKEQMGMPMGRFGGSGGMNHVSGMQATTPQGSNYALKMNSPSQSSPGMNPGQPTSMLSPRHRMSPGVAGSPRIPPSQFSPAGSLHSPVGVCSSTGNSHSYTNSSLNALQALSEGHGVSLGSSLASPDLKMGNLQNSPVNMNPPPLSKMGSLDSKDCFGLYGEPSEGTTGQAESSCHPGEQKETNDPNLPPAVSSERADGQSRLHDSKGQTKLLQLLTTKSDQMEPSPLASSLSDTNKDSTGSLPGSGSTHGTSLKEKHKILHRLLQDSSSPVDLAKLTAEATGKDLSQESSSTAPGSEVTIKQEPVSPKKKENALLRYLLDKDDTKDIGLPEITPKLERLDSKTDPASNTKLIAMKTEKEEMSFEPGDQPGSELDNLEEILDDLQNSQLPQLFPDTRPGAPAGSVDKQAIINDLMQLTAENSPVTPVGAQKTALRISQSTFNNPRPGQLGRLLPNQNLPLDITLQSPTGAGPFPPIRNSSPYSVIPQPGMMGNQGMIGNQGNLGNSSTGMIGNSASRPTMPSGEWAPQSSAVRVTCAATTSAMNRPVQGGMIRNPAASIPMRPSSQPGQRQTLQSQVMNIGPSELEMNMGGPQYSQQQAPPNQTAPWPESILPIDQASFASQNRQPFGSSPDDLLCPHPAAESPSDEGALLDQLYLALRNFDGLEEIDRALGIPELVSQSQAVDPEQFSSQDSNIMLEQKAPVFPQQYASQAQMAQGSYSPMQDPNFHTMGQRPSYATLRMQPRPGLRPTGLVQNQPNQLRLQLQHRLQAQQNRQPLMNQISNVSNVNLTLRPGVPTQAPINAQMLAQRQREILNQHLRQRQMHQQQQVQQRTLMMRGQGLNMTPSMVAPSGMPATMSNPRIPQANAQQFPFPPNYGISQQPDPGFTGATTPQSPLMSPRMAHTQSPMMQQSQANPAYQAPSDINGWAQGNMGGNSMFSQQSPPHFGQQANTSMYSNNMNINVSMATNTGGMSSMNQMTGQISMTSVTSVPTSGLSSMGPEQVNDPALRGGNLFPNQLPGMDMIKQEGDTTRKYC
Chain of Photoreceptor-specific nuclear receptor (Homo sapiens) (Q9Y5X4 whole entry, looked up): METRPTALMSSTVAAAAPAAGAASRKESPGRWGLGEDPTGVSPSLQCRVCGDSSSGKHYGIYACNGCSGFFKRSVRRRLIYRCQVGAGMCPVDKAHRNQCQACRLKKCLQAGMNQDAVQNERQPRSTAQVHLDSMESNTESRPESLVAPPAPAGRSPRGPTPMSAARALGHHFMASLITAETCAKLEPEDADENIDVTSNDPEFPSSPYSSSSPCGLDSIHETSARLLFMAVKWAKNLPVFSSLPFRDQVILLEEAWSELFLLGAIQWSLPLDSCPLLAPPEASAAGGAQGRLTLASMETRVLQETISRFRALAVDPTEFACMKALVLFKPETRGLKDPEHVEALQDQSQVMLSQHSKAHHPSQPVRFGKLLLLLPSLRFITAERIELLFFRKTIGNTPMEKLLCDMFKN
Chain of COUP transcription factor 2 (Homo sapiens) (P24468 whole entry, looked up): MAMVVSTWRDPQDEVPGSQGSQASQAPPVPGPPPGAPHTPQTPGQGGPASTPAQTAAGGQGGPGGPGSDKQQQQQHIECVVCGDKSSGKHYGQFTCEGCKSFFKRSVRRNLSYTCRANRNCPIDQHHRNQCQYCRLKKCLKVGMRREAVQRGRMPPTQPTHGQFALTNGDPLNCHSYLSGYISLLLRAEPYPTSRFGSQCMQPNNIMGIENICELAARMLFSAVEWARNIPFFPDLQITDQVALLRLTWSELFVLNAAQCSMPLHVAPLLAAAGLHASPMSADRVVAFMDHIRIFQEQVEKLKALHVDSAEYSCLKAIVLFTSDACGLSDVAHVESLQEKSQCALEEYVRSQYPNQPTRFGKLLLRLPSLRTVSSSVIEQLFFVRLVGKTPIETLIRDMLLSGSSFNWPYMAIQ

O=[N+]([O-])c1ccc(N=Cc2c(O)ccc3ccccc23)cc1
inactive: [1] -0.99% | [2] -2.02% | [3] -4.22%

O=C1c2ccccc2NC(c2ccc(-c3cccc(Cl)c3)o2)N1O (stereo unspecified)
inactive: [3] 13.2% | [5] 16.7% | [6] 18.9%
active: [1] 17.5% | [2] 18.4% | [4] 13.7%

ON=C1/C(=N\O)CC2(C/C1=N/O)OCCO2
inactive: [4] 1.75% | [5] 4.59% | [6] -10.8%
active: [7] 27.1%

CCOC(=O)c1ccc(NC(=O)Cn2cnc3cc(C)c(C)cc32)cc1
inactive: [3] 21.4% | [5] 14.5% | [10] 19.5% | [11] 36.7% | [12] 8.87%
active: [1] 24.2% | [2] 18.4% | [8] 96% | [9] 87.5% | [4] 13.5% | [6] 21.8% | [13] 62.9%

O=C(CSc1ccc(-c2ccccn2)nn1)Nc1ccccc1
active: [2] 6.8%
inactive: [1] 5.71% | [3] 5% | [4] 2.01% | [5] 1.79% | [6] 11.1%

O=C(NCC1CCCO1)C(C(=O)c1ccccc1)n1cc(Cl)ccc1=O (stereo unspecified)
inactive: [1] -2.76% | [2] -0.21% | [3] -1.24%

CC[C@H]1OC(=O)[C@H](C)[C@@H](O[C@H]2C[C@@](C)(OC)[C@@H](O)[C@H](C)O2)[C@H](C)[C@@H](O[C@@H]2O[C@H](C)C[C@H](N(C)C)[C@H]2O)[C@](C)(O)C[C@@H](C)[C@@H]2N[C@@H](COCCOC)O[C@H]([C@H]2C)[C@]1(C)O
active: [1] 62.5% | [2] 41% | [3] 37.2% | [4] 33.9% | [5] 34.4% | [6] 42.6%

CN1CCN(c2cc3c(cc2F)c(=O)c(C(=O)O)cn3CCF)CC1
active: [1] 103% | [2] 102% | [3] 103% | [4] 103% | [5] 103% | [6] 102%
